Data taken from PubChem BioAssay (NCATS).
Results filed as inconclusive are left out. Activity calls are given as the source filed them. Calls follow the shape of the dose curve; as a rule, active = well fitted curve in the direction sought with a large enough effect; inconclusive = small, poorly fitted or top-dose-only effect, or another doubt; inactive = no such curve, though single readings can be large; an effect the other way counts as inactive or inconclusive.

Tests used:
CRL-7250 = normal cell line; experiment: Cytotoxic Profiling of Annotated Libraries Using Quantitative High-Throughput Screening (AID 1296008); settings: Five cell lines viability, CellTiter-Glo ATP luminescence, 48-72 h; max response: active compounds read low; also: nearly all actives have a fitted effect of over 60% in size; as to max response: % is scaled to controls: 0 for no effect and ±100 for the full control effect
Method in brief: (§1)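 Compounds were pin-transferred onto cells and incubated 48 or 72 hr at 37 degree Celsius, 95% humidity. CellTiter-Glo was added, plates sat 10 min at room temperature, then ATP-coupled luminescence was imaged as the viability read-out.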

HEK293 = experiment: as above; settings: Five cell lines viability, CellTiter-Glo ATP luminescence, 48-72 h; max response: active compounds read low
Method in brief: as §1

HaCat [1] = experiment: as above; settings: Five cell lines viability, CellTiter-Glo ATP luminescence, 48-72 h; max response: active compounds read low
Method in brief: as §1

KB-3-1 = experiment: as above; settings: Five cell lines viability, CellTiter-Glo ATP luminescence, 48-72 h; max response: active compounds read low
Method in brief: as §1

NIH3T3 = experiment: as above; settings: Five cell lines viability, CellTiter-Glo ATP luminescence, 48-72 h; max response: active compounds read low
Method in brief: as §1

HACAT [2] = experiment: qHTS assay to identify novel small-molecules to repurpose for Merkel cell carcinoma treatment (AID 1296009); settings: MCC and control cell lines, CellTiter-Glo viability, 72 h; at 44.8 µM (top of the series) unless noted; also: nearly all actives have a fitted effect of over 60% in size
Method in brief: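 Viability readout: ATP luminescence (CellTiter-Glo) after 72 hr drug exposure at 37 degree celsius. Dose-response format was 8 points for NPC and 11 points for MIPE; data normalized to in-plate controls.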

C33A = experiment: Primary qHTS to identify gynecologic anti-cancer compounds using libraries of approved drugs and bioactive compounds (AID 1345084); settings: Gynecologic cancer cell panel viability, ATPlite luminescence, 48 h; series mostly up to 57.5 µM; also: % is scaled to controls: 0 for no effect and ±100 for the full control effect; nearly all actives have a fitted effect of over 55% in size
Method in brief: (§2)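 Cells, 1,000 per well, were allowed to settle for 16 h at 37 C before compound addition. Five concentrations were tested for 48 h, and viability was read by ATPlite luminescence after 15 min at room temperature.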

CAOV3 = experiment: as above; settings: Gynecologic cancer cell panel viability, ATPlite luminescence, 48 h; series mostly up to 57.5 µM
Method in brief: as §2

CASKI = experiment: as above; settings: Gynecologic cancer cell panel viability, ATPlite luminescence, 48 h; series mostly up to 57.5 µM
Method in brief: as §2

Es-2 = experiment: as above; settings: Gynecologic cancer cell panel viability, ATPlite luminescence, 48 h; series mostly up to 57.5 µM
Method in brief: as §2

HeLa = experiment: as above; settings: Gynecologic cancer cell panel viability, ATPlite luminescence, 48 h; series mostly up to 57.5 µM
Method in brief: as §2

Hek293T = experiment: as above; settings: Gynecologic cancer cell panel viability, ATPlite luminescence, 48 h, control line for the selectivity index; series mostly up to 57.5 µM
Method in brief: as §2

JEG-3 = experiment: as above; settings: Gynecologic cancer cell panel viability, ATPlite luminescence, 48 h; series mostly up to 57.5 µM
Method in brief: as §2

OV90 = experiment: as above; settings: Gynecologic cancer cell panel viability, ATPlite luminescence, 48 h; series mostly up to 57.5 µM
Method in brief: as §2

PA-1 = experiment: as above; settings: Gynecologic cancer cell panel viability, ATPlite luminescence, 48 h; series mostly up to 57.5 µM
Method in brief: as §2

C=C1CCC2[C@](C)(CO)CCC[C@@]2(C)[C@@H]1CCC1=CCOC1=O (stereo not given in full)
inactive: max response (CRL-7250) -10.5% | max response (HEK293) -0.138% | outcome (HaCat [1]) | max response (KB-3-1) 5.6% | max response (NIH3T3) -5.66% | outcome (HACAT [2]) | Potency (C33A) | Potency (CAOV3) | outcome (CASKI) | Potency (Es-2) | Potency (HeLa) | Potency (Hek293T) | Potency (JEG-3) | Potency (OV90) | Potency (PA-1)

COC1OC(=O)C2=C1C1(C)CCCC(C)(C)C1CC2O (stereo not given)
inactive: max response (CRL-7250) -6.21% | max response (HEK293) 1.96% | outcome (HaCat [1]) | outcome (KB-3-1) | outcome (NIH3T3) | outcome (HACAT [2]) | Potency (C33A) | Potency (CAOV3) | outcome (CASKI) | Potency (Es-2) | Potency (HeLa) | Potency (Hek293T) | Potency (JEG-3) | Potency (OV90) | Potency (PA-1)

C=C1Cc2c(Cl)cc3[nH]c4c5c3c2[C@@]2(O)[C@@H]1C[C@@H]2C(C)(C)O[C@H]5C1CC[C@@]2(O)[C@@]35O[C@@H]3[C@H]3OC(C)(C)[C@H]3O[C@H]5CC[C@]2(C)[C@@]41C (stereo not given in full)
inactive: max response (CRL-7250) -4.78% | max response (HEK293) 0.456% | outcome (HaCat [1]) | max response (KB-3-1) 6.12% | outcome (NIH3T3) | outcome (HACAT [2]) inactive [at 17.4 µM] | Potency (C33A) | Potency (CAOV3) | outcome (CASKI) | Potency (Es-2) | Potency (HeLa) | Potency (Hek293T) | Potency (JEG-3) | Potency (OV90) | Potency (PA-1)

CS(=O)(=O)c1ccccc1N1CCN(c2nc3c(c(=O)[nH]2)CSCC3)CC1
inactive: max response (CRL-7250) 0.787% | max response (HEK293) 1.58% | outcome (HaCat [1]) | max response (KB-3-1) -11.7% | max response (NIH3T3) -5.12% | outcome (HACAT [2]) | Potency (C33A) | Potency (CAOV3) | outcome (CASKI) | Potency (Es-2) | Potency (HeLa) | Potency (Hek293T) | Potency (JEG-3) | Potency (OV90) | Potency (PA-1)

COC(O)(CC(C)C)C1Oc2cc(C)[nH]c(=O)c2O1 (stereo not given)
inactive: outcome (CRL-7250) | max response (HEK293) 0.893% | outcome (HaCat [1]) | max response (KB-3-1) 6.46% | max response (NIH3T3) 3.8% | outcome (HACAT [2]) | Potency (C33A) | Potency (CAOV3) | outcome (CASKI) | Potency (Es-2) | Potency (HeLa) | Potency (Hek293T) | Potency (JEG-3) | Potency (OV90) | Potency (PA-1)

CC(C)(O)c1ccc2c(c1)C(=O)C[C@H]1[C@](C)(C(=O)O)CCC[C@]21C
inactive: max response (CRL-7250) -1.21% | max response (HEK293) -10.2% | outcome (HaCat [1]) | max response (KB-3-1) 5.87% | outcome (NIH3T3) | outcome (HACAT [2]) | Potency (C33A) | Potency (CAOV3) | outcome (CASKI) | Potency (Es-2) | Potency (HeLa) | Potency (Hek293T) | Potency (JEG-3) | Potency (OV90) | Potency (PA-1)

Cc1c(C)c(NCC(=O)N(C)C2CCN(Cc3ccc(C(N)=O)cc3)CC2)c(C)c(C)c1N
inactive: outcome (CRL-7250) | max response (HEK293) -11.3% | outcome (HaCat [1]) | max response (KB-3-1) -3.8% | max response (NIH3T3) 2.96% | outcome (HACAT [2]) | Potency (C33A) | Potency (CAOV3) | outcome (CASKI) | Potency (Es-2) | Potency (HeLa) | Potency (Hek293T) | Potency (JEG-3) | Potency (OV90) | Potency (PA-1)

CC(C)CC(=O)NCCn1cc(C(=O)O)c(=O)cc1C(O)c1ccccc1 (stereo not given)
inactive: outcome (CRL-7250) | max response (HEK293) -11.3% | outcome (HaCat [1]) | outcome (KB-3-1) | max response (NIH3T3) 3.17% | outcome (HACAT [2]) | Potency (C33A) | Potency (CAOV3) | outcome (CASKI) | Potency (Es-2) | Potency (HeLa) | Potency (Hek293T) | Potency (JEG-3) | Potency (OV90) | Potency (PA-1)

COc1ccc(C(=O)CC(=O)O)c2c1C=CC(C)(C)O2
inactive: outcome (CRL-7250) | max response (HEK293) -7.49% | outcome (HaCat [1]) | max response (KB-3-1) 7.77% | max response (NIH3T3) -1.38% | outcome (HACAT [2]) | Potency (C33A) | Potency (CAOV3) | outcome (CASKI) | Potency (Es-2) | Potency (HeLa) | Potency (Hek293T) | Potency (JEG-3) | Potency (OV90) | Potency (PA-1)

C=Cc1ccc(O[C@@H]2O[C@H](CO[C@@H]3O[C@@H](C)[C@H](O)[C@@H](O)[C@H]3O)[C@@H](O)[C@H](O)[C@H]2O)cc1
inactive: max response (CRL-7250) -5.44% | max response (HEK293) -5.77% | outcome (HaCat [1]) | max response (KB-3-1) 6.98% | max response (NIH3T3) -1.18% | outcome (HACAT [2]) inactive [at 17.4 µM] | Potency (C33A) | Potency (CAOV3) | outcome (CASKI) | Potency (Es-2) | Potency (HeLa) | Potency (Hek293T) | Potency (JEG-3) | Potency (OV90) | Potency (PA-1)

CC1=CC(=O)CC(C)(C)C1CO[C@@H]1O[C@H](CO)[C@@H](O)[C@H](O)[C@H]1O (stereo not given in full)
inactive: max response (CRL-7250) -5.79% | max response (HEK293) -1.36% | outcome (HaCat [1]) | max response (KB-3-1) 7.69% | max response (NIH3T3) -1.71% | outcome (HACAT [2]) | Potency (C33A) | Potency (CAOV3) | outcome (CASKI) | Potency (Es-2) | Potency (HeLa) | Potency (Hek293T) | Potency (JEG-3) | Potency (OV90) | Potency (PA-1)
